Results filed as inconclusive are left out. The source made the active and inactive calls. Unless noted, the call rests on the fitted dose curve; in most records, active means well fitted curve in the direction sought with a large enough effect; inconclusive means small, poorly fitted or top-dose-only effect, or another doubt; inactive means no such curve, though single readings can be large; an effect the other way counts as inactive or inconclusive. Residues, ends and D or L forms follow the SMILES beside them. *: point of attachment. Cbz = O=C(OCc1ccccc1)*
Legend:
[1] = biological target: Arylsulfatase A (Homo sapiens) (UniProt P15289); assay: qHTS screen for enhancers of Arylsulfatase A (ASA1): LOPAC Validation Assay (AID 720538); details: ASA enzyme activity, LOPAC qHTS enhancer assay; series mostly up to 57.5 µM; further: potency means the concentration at half of the fitted maximal effect
Procedure, shortened: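 SV40-transformed skin fibroblasts from an MLD patient (ASA-I179S) were treated with compounds for 48h at 37 degree C, then lysed with 0.5mM pNCS final substrate for 14h at room temperature; NaOH stop, fluorescence read (Ex=525 nm; Em=598 nm).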

[2] = qHTS for compounds that reverse cellular toxicity of Amyloid beta (A-beta) peptide in yeast: LOPAC Validation Assay (AID 720559); details: yeast expressing A-beta; series mostly up to 46.1 µM;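 further: plate controls were DMSO for no effect and equimolar ferric chloride plus clioquinol rescue for full effect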
Procedure, shortened: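 Yeast cells expressing toxic A-beta were combined with pinned compounds in growth medium and incubated 48 hr at 30 C. Growth was read as absorbance at 600 nm and normalized to DMSO and to an equimolar FeCl3/clioquinol positive control.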

[3] = qHTS for Activators of Parkin Expression: LOPAC Validation Assay (NLuc Reporter) (AID 720572;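 further: 0% = DMSO and 100% = positive control compound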); details: Parkin promoter NanoLuc reporter cells, luminescence; series mostly up to 46.1 µM
Procedure, shortened: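 Neuronal cells with a Parkin promoter-driven FLuc/NLuc coincidence reporter were treated 24 h at 37 C in 7-point dose response (LOPAC). NLuc luminescence read after FLuc; signals normalized to DMSO and positive control (100%).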

[4] = biological target: Nuclear receptor ROR-gamma (Homo sapiens) (UniProt P51449); assay: qHTS assay for small molecule antagonists of the retinoid-related orphan receptor gamma (ROR-gamma) signaling pathway (AID 651802); details: ROR-gamma antagonist cell reporter assay; series mostly up to 92.2 µM;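 further: luciferase reporter luminescence driven by ROR response element; on the % scale 0 is the no-effect control and ±100 the full control effect; nearly all actives have a fitted effect of over 60% in size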
Procedure, shortened: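 CHO, TET-inducible ROR + RORE-LUC reporter, 1536-well qHTS. Compound pinned, doxycycline added, 16hr 37C/5% CO2. ONE-Glo, 30 min RT, luminescence; signal drop scored as antagonism.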

[5] = qHTS for Activators of Parkin Expression: LOPAC Validation Assay (FLuc Reporter) (AID 720573;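 further: 0% = DMSO and 100% = positive control compounds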); details: Cell line, PRKN promoter firefly luciferase reporter; series mostly up to 46.1 µM
Procedure, shortened: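 Neuronal cell line stably carrying FLuc/NLuc coincidence reporter under Parkin promoter; cells plated 24 h, then compounds added in 7-point dose response for 24 h at 37 C. FLuc luminescence read; normalized to DMSO and positive control (100%).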

[6] = qHTS assay for small molecule agonists of the antioxidant response element (ARE) signaling pathway measured by Nrf2-dependant transcriptional activity (AID 720636; active means well fitted curve in the direction sought with a large enough effect in the repeat runs; an effect the other way counts as inactive or inconclusive;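 further: HepG2 cells with an ARE-driven luciferase reporter; % of control where 0% means no effect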); details: ARE-luc HepG2, Nrf2 luciferase reporter, 16 h; series mostly up to 92.4 µM
Procedure, shortened: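 In HepG2 cells engineered with an Nrf2-responsive luciferase gene, ARE induction was quantified as luminescence after 16 hr compound treatment at 37 C.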

[7] = qHTS assay for small molecule antagonists of the retinoid-related orphan receptor gamma (ROR-gamma) signaling pathway - cell viability counter screen (AID 720652; active means well fitted curve in the direction sought with a large enough effect in the repeat runs; an effect the other way counts as inactive or inconclusive;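 further: compound exposure lasted 16 hr before ATP read; on the % scale 0 is the no-effect control and ±100 the full control effect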); details: RORgamma reporter cell line viability counter screen; series mostly up to 92.2 µM
Procedure, shortened: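 Luminescence from CellTiter-Glo after 30 min at room temperature reported cellular ATP as the cytotoxicity measure. Cells were the CHO reporter line with doxycycline-induced ROR-gamma expression, exposed to compound for 16 hr at 37 C.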

[8] = qHTS assay for small molecule agonists of the antioxidant response element (ARE) signaling pathway measured by Nrf2-dependant transcriptional activity - cell viability counter screen (AID 720653; active means well fitted curve in the direction sought with a large enough effect in the repeat runs; an effect the other way counts as inactive or inconclusive; further: on the % scale 0 is the no-effect control and ±100 the full control effect); details: ARE-bla HepG2 viability, CellTiter-Glo ATP luminescence, 16 h; hits give low values
Procedure, shortened: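 ARE-bla HepG2 cells treated with compounds for 16 h at 37C; this counter screen measures viability as intracellular ATP by CellTiter-Glo luminescence after 30 min at room temperature.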

Sequence of Arylsulfatase A (Homo sapiens) (P15289 whole entry, looked up): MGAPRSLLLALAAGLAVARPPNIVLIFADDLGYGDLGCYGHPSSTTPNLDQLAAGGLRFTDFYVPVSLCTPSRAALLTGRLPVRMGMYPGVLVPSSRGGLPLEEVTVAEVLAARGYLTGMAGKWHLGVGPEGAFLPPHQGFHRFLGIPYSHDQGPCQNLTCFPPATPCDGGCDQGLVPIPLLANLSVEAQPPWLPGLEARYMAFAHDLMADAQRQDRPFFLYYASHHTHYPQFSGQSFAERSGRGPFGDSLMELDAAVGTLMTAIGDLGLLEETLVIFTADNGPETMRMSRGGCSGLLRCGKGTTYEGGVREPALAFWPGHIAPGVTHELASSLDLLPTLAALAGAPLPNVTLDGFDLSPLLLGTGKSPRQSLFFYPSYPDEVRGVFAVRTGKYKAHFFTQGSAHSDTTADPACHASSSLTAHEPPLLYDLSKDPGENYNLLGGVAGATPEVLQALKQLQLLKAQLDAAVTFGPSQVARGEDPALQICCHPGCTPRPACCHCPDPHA
Sequence of Nuclear receptor ROR-gamma (Homo sapiens) (P51449 whole entry, looked up): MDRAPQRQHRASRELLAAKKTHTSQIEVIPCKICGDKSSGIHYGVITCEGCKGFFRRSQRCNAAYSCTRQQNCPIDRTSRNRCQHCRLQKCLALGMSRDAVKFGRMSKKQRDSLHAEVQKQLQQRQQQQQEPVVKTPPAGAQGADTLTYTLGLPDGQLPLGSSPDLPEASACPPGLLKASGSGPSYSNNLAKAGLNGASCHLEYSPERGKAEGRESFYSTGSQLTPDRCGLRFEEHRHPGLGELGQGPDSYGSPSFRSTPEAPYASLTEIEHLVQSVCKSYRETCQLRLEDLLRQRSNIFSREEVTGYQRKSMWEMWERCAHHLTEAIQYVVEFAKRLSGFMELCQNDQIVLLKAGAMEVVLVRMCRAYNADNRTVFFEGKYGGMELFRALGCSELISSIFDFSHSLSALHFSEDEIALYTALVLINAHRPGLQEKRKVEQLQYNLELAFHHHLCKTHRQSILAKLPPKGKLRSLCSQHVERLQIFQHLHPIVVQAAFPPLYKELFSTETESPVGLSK

Cc1nc2n(c(=O)c1CCN1CCC(c3noc4cc(F)ccc34)CC1)CCCC2O (centres undefined)
inactive: Potency [1] | outcome [2] | Potency [3]

NC1CONC1=O (centres undefined)
inactive: Potency [1]

CN1CCc2cc(Cl)c(O)cc2[C@@H](c2ccccc2)C1
inactive: Potency [1] | outcome [2] | Potency [3]

NC(=O)c1ccccc1
inactive: outcome [4] | Potency [1] | outcome [2] | Potency [3] | Potency [5] | outcome [6] | outcome [7] | max response [8] -5%

Nc1ccc(-c2ccc3ccccc3n2)cc1
inactive: Potency [1] | outcome [2] | Potency [3]

CCCCC[C@H](CC(=O)NO)C(=O)N[C@H](C(=O)N1CCC[C@H]1CO)C(C)C
inactive: Potency [1] | outcome [2] | Potency [3]

CN(C)CCCc1cc(C(=O)Nc2ccc(-c3ccncc3)cc2)ccc1O
inactive: Potency [1] | outcome [2] | Potency [3] | Potency [5]

O=c1ccc2c(OCCCCc3ccccc3)c3ccoc3cc2o1
inactive: Potency [1] | outcome [2] | Potency [3] | Potency [5]

CCCn1c(=O)c(C)cn2nc(N)nc12
inactive: Potency [1] | outcome [2] | Potency [3] | Potency [5]

NC/C=C\C(=O)O
inactive: Potency [1] | outcome [2] | Potency [3] | Potency [5]

N=C(N)SCCc1cnc[nH]1
inactive: Potency [1] | outcome [2] | Potency [3] | Potency [5]

CC(O)C(O)[C@H]1CNc2nc(N)[nH]c(=O)c2N1 (some centres undefined)
inactive: Potency [1] | outcome [2] | Potency [3] | Potency [5]

C[N+](C)(C)CC=O
inactive: Potency [1] | outcome [2] | Potency [3] | Potency [5]

CNc1cc(NS(=O)(=O)c2ccc(N)cc2)nc(NC)n1
inactive: Potency [1] | outcome [2] | Potency [3] | Potency [5]

CC1CCN(CC[C@H]2CCCN2S(=O)(=O)c2cccc(O)c2)CC1
inactive: Potency [1] | outcome [2] | Potency [3] | Potency [5]

CCCCCCCCCCCCCCCCCCOC[C@H](COP(=O)([O-])OCC[N+](C)(C)C)OC
inactive: Potency [1] | outcome [2] | Potency [3] | Potency [5]

O=C(N[C@@H](Cc1ccccc1)C(=O)CCl)OCc1ccccc1
inactive: Potency [1] | outcome [2] | Potency [3] | Potency [5]

CC1=C(C(=O)O)N2C(=O)[C@@H](NC(=O)C(N)C3=CCC=CC3)[C@H]2SC1 (some centres undefined)
inactive: Potency [1] | outcome [2] | Potency [3] | Potency [5]

N[C@H](C(=O)O)c1cc(O)cc(O)c1
inactive: Potency [1] | outcome [2] | Potency [3] | Potency [5]

NS(=O)(=O)c1cccc2c1c([N+](=O)[O-])cc1nc(O)c(O)nc12
active: Potency [1] 10.7 µM
inactive: outcome [2] | Potency [3] | Potency [5]

CCCCCCCCCC(=O)NC(CN1CCOCC1)[C@H](O)c1ccccc1 (some centres undefined)
inactive: Potency [1] | outcome [2] | Potency [3] | Potency [5]

O[Si](CCCN1CCCCC1)(c1ccc(F)cc1)C1CCCCC1 (centres undefined)
inactive: Potency [1] | outcome [2] | Potency [3] | Potency [5]

N=C(N)c1ccc(N)cc1
inactive: Potency [1] | outcome [2] | Potency [3] | Potency [5]

C#CCn1c(=O)c2c(ncn2C)n(C)c1=O
inactive: Potency [1] | outcome [2] | Potency [3] | Potency [5]

COc1ccc(CCn2nnnc2C2(c3ccc(C)cc3)CC2)cc1
inactive: Potency [1] | outcome [2] | Potency [3] | Potency [5]

CCCCOc1cc(CC2CNC(=O)N2)ccc1OC (centres undefined)
inactive: Potency [1] | outcome [2] | Potency [3] | Potency [5]

O=[N+]([O-])c1cccc2c(Br)[nH]nc12
inactive: Potency [1] | outcome [2] | Potency [3] | Potency [5]

N#C/C(=C\c1ccc(O)c(O)c1)C(=O)NCCCNC(=O)/C(C#N)=C/c1ccc(O)c(O)c1
inactive: Potency [1] | outcome [2] | Potency [3] | Potency [5]

NC1CCN(O)C1=O (centres undefined)
inactive: Potency [1] | outcome [2] | Potency [3] | Potency [5]

Cc1cccc(C)c1OCC(N)C(C)C (centres undefined)
inactive: Potency [1] | outcome [2] | Potency [3] | Potency [5]

CC(C)[C@H](NC(=O)OCc1ccccc1)C(=O)N[C@H](C=O)Cc1ccccc1 (Cbz-Val-Phe-aldehyde)
inactive: Potency [1] | outcome [2] | Potency [3] | Potency [5]

Fc1ccc(CN(C2=NCCN2)c2c(Cl)cccc2Cl)cc1
inactive: Potency [1] | outcome [2] | Potency [3] | Potency [5]

O=C(O)/C=C/c1cnc[nH]1
inactive: Potency [1] | outcome [2] | Potency [3] | Potency [5]

C[C@H](O)C(=O)C1=Nc2c(nc(N)[nH]c2=O)NC1
inactive: Potency [1] | outcome [2] | Potency [3] | Potency [5]

CC(C)NC[C@H](O)COc1ccc(CC(N)=O)cc1
inactive: Potency [1] | outcome [2] | Potency [3] | Potency [5]

O=c1[nH]ccc2c(O)cccc12
inactive: Potency [1] | outcome [2] | Potency [3] | Potency [5]

Cn1c(=O)c2[nH]c(C3CCCC3)nc2n(C)c1=O
inactive: Potency [1] | outcome [2] | Potency [3] | Potency [5]

CN1CCCC1CCOC(C)(c1ccccc1)c1ccc(Cl)cc1 (centres undefined)
inactive: Potency [1] | outcome [2] | Potency [3] | Potency [5]

From PubChem BioAssay (NCATS)
